Reference: ChEMBL document CHEMBL4296182, “CO-ADD screening of NIH NCI Diversity Set V”
Measured potencies and affinities stand elsewhere.

test system: Candida albicans; conditions: 20 µM

Point of comparison: `N#CNC(=N)c1ccccc1`, Inhibition 1.62%. Against it:
- O=C1CCCc2cc3c(cc21)CC1(C3)Cc2cc3c(cc2C1)C(=O)CCC3 — higher, 3.32%
- Cc1ccc(C(=N)Nc2ccccc2)cc1 — higher, 3.37%
- c1ccc(-c2cc3ccccc3[nH]2)cc1 [2-PHENYL-1H-INDOLE] — higher, 3.85%
- Nc1ccc(Br)cc1Br — higher, 6.15%
- CCOC(=O)c1c(C)oc(C)c(C(=O)OCC)c1=O — lower, 0.83%
- CCCn1cnc2c(Sc3c([N+](=O)[O-])ncn3C)nc(N)nc21 — lower, 1.1%
- CN(C)C(=O)OCC1COc2ccccc2O1 (configuration not stated) — lower, -0.21%
- Cc1cc(NC(=O)c2ccccc2)c(Cl)cc1N — higher, 3.76%
- Cc1ccc(/N=N/c2c(N)nn(-c3ccccc3)c2N)cc1 — higher, 9.14%
- Cn1ncc2c(Nc3ccc(O)cc3)nc(Cl)nc21 — higher, 5.74%
- O=C(O)c1ccc(O)c(O)c1 [PROTOCATECHUIC ACID] — lower, -0.18%
- CC(=O)Nc1ccc(Cc2nc3c(=O)n(C)c(=O)n(C)c3[nH]2)cc1 — higher, 3.5%
- C=CCNC(=S)N1CCN(c2ccccc2Cl)CC1 — higher, 32.7%
- CCNc1nn2ccccc2c1/C=C(/C#N)C(=O)OCC — higher, 8.75%
- Nc1cnc(Nc2ccc(Br)cc2)nc1N.O=S(=O)(O)O — higher, 3.46%
- CC(=O)OCCN1c2ccccc2Sc2cnccc21 — higher, 1.65%
- c1ccc2cc(OCCOCCOc3ccc4ccccc4c3)ccc2c1 — higher, 5.37%

test system: Cryptococcus neoformans; conditions: Concentration 20 uM; ASSAY_TEST Inhibition of Fungal Growth; detection method Resazurin; Absorption (OD600-OD570); plate type 384well; NBS; CORNING #3640

Point of comparison: `CCOC(=O)N1C/C(=C\c2ccccc2)C(=O)/C(=C/c2ccccc2)C1`, Inhibition -7.05%. Against it:
- COc1cc(-c2ccc(Nc3ccccc3C(=O)O)c(OC)c2)ccc1Nc1ccccc1C(=O)O — higher, -0.24%
- COC1OC2COC(c3ccccc3)OC2C(=O)C1NC(=O)c1ccccc1 (configuration not stated) — lower, -18.55%
- NC(=O)Nc1ccc(Nc2ccccc2)cc1 — higher, -3.95%
- CCOC(=O)c1c(C)nc(C)c(C(=O)OCC)c1-c1cccnc1 — higher, -2.16%
- COC(=O)c1cc(C)c(C)cc1NC1OC(CO)C(O)C1O (configuration not stated) — higher, -3.92%
- CN(C)C(=S)/N=c1\ssc(=S)n1Cc1ccco1 — higher, 5.1%
- O=C(O)/C=C\c1cc2c(cc1[N+](=O)[O-])OCO2 — higher, -6.94%
- CSC(=N)NS(=O)(=O)c1ccc(NC(C)=O)cc1 — lower, -9.44%
- COc1cc(NC(C)=O)c2ncccc2c1NC(C)=O — higher, 12.48%
- CSc1nc(O)nnc1Sc1ccccc1 — lower, -16.19%
- NC(=S)N/N=C/c1cc(-c2cccc(N)c2)ccn1 — lower, -12.06%
- CC1(c2ccc3ccccc3c2)CCC(=O)O1 (configuration not stated) — lower, -9.46%
- CC1=C(O)C(=O)C(c2c(C)cc(C)c(Br)c2C)=C(O)C1=O — higher, -3.3%
- C(=C\CSc1ccccn1)/CSc1ccccn1 — lower, -12.06%
- Clc1nc(Oc2ccccc2)nc(-c2cn(-c3ccccc3)c3ccccc23)n1 — lower, -13%
- COC(=O)C1=CC(=O)N2CCN=C2S1 — higher, -1.02%
- COC(=O)C1=C(C)NC(C)=C(C(=O)OC)C(N2C(=O)CCC2=O)C1 (configuration not stated) — higher, -2.75%
- O=S(=O)(O)c1ccc(/N=N/c2ccccc2)cc1 — lower, -15.64%
- CC(C)CNC(=O)/C=C\C(=O)O — higher, 32.61%
- CSc1nc(O)cc(Cl)n1 — higher, -0.01%
- N#CNC(=N)c1ccccc1 — higher, 22.72%
- O=C1CCCc2cc3c(cc21)CC1(C3)Cc2cc3c(cc2C1)C(=O)CCC3 — higher, -3.34%
- Cc1ccc(C(=N)Nc2ccccc2)cc1 — higher, -4.07%
- c1ccc(-c2cc3ccccc3[nH]2)cc1 [2-PHENYL-1H-INDOLE] — higher, -3.77%
- Nc1ccc(Br)cc1Br — higher, -7%
- CCOC(=O)c1c(C)oc(C)c(C(=O)OCC)c1=O — lower, -7.36%
- CCCn1cnc2c(Sc3c([N+](=O)[O-])ncn3C)nc(N)nc21 — higher, -2.37%
- CN(C)C(=O)OCC1COc2ccccc2O1 (configuration not stated) — lower, -9.62%
- Cc1cc(NC(=O)c2ccccc2)c(Cl)cc1N — higher, -3.43%
- Cc1ccc(/N=N/c2c(N)nn(-c3ccccc3)c2N)cc1 — lower, -17.06%
- Cn1ncc2c(Nc3ccc(O)cc3)nc(Cl)nc21 — lower, -12.05%
- O=C(O)c1ccc(O)c(O)c1 [PROTOCATECHUIC ACID] — higher, -4.26%
- CC(=O)Nc1ccc(Cc2nc3c(=O)n(C)c(=O)n(C)c3[nH]2)cc1 — lower, -7.42%
- C=CCNC(=S)N1CCN(c2ccccc2Cl)CC1 — higher, -0.57%
- CCNc1nn2ccccc2c1/C=C(/C#N)C(=O)OCC — lower, -8.42%
- Nc1cnc(Nc2ccc(Br)cc2)nc1N.O=S(=O)(O)O — higher, 6.23%
- CC(=O)OCCN1c2ccccc2Sc2cnccc21 — lower, -8.61%
- c1ccc2cc(OCCOCCOc3ccc4ccccc4c3)ccc2c1 — higher, -6.02%
